# Shown are actives, neighbours in structure and some others; about 3.2% of the full set was active somewhere.
# sPLA2-III inh – Inhibits HGIII-sPLA2 liposome hydrolysis, primary screen; QFRET BODIPY PC-A2 liposome hydrolysis, fluorescence; inhibition, % at 12.2 µM; actives 0.56% (n = 370,000); AID 743126;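 active = inhibition above mean plus 3 SD of compounds lying within the high and low control bounds, cut at about 19% in these data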;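 also: 0% = median of test compound wells and 100% = no enzyme DMSO wells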
# Target sequence (Q9NZ20 whole entry, looked up): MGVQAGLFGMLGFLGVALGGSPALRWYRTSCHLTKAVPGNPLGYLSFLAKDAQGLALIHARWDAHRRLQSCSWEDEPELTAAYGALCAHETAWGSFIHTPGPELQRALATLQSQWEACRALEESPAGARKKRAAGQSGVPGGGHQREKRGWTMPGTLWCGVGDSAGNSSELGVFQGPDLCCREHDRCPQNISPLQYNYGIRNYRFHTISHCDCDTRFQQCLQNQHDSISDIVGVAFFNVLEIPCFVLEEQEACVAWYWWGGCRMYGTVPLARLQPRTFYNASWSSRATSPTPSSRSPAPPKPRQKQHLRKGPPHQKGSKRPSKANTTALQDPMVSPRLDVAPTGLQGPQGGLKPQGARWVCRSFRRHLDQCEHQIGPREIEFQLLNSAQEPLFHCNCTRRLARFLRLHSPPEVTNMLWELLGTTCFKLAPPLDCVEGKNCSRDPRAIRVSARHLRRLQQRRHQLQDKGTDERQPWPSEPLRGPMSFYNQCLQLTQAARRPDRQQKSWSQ
# PG9 Ab binder – small molecules binding HIV-1 gp120 antibody PG9 | TR-FRET gp120-PG9 antibody binding | AID 624416 | inhibition, % at 6.7 µM | actives 0.43% (n = 360,000); in the data active = inhibition above about 8.5%
# MsrA act – bovine methionine sulfoxide reductase A activation; purified bovine MsrA, absorbance read-out; activation, % at 10.6 µM; actives 0.3% (n = 360,000); in the data active = activation above about 7.5%;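 also: 0% = vehicle and 100% = reference activator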
# MsrA inhibitor – bovine MsrA inhibition | purified bovine MsrA, absorbance read-out | inhibition, % at 15.5 µM | actives 0.75% (n = 360,000); in the data active = inhibition above about 4.5%;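 also: 0% = vehicle wells with enzyme and 100% = reference inhibitor wells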
# rCAG RNA binder – molecules binding r(CAG) RNA repeats; r(CAG) RNA repeat, TO-PRO-1 dye displacement fluorescence; actives 1.3% (n = 370,000); inhibition, % at 3 µM;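 active = inhibition above the plate cutoff, the mean of all test compounds on that plate plus 3 SD, cut at about 35% in these data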;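 also: 0% = DMSO alone and 100% = 100 µM mitoxantrone as full dye displacement; higher means more dye released from RNA so lower well fluorescence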
# MsrA act confirm – bovine methionine sulfoxide reductase A activation confirmed; shares compounds with MsrA act; activation, % at 10.6 µM; actives 12% (n = 1,000); AID 602270; purified bovine MsrA, absorbance read-out; in the data active = activation above about 4%;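 also: enzyme coupled to thioredoxin and thioredoxin reductase with NADPH; 0% = vehicle wells and 100% = reference activator wells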
# * hit, by the source's call; . = not tested or not shown.
SMILES,sPLA2-III inh,PG9 Ab binder,MsrA act,MsrA inhibitor,rCAG RNA binder,MsrA act confirm
Cc1ccc(S(=O)(=O)N2CCCC2C(c2ccccc2O)c2cn(C)c3ccccc23)cc1 (centres undefined),0,.,.,.,7,.
CC(=O)Nc1nnc(Cc2ccccc2)s1,9,3,8.6*,-1,4,-3
CN(C)c1ccc(C=c2c3cc(O)ccc3n3c2cc(-c2ccccc2)[n+]3C)cc1,-3,-16,17*,2,25,8.1*
Cc1ccc(C(=O)OCc2nnc(-c3ccccc3)o2)s1,1,1,-5,1,-3,.
OC(c1ccc(F)c(F)c1)c1nc(-c2ccc3ccccc3c2)cs1 (centres undefined),-14,-2,9.2*,-1,7,1
CN(CC(=O)Nc1ccc(F)cc1)C(=O)COC(=O)c1cc(Br)c(Br)s1,-10,-1,-1,0,3,.
O=C1[C@@H](C2CCCCC2)[C@@H]2c3ccccc3C=NN2[C@@H]2c3ccccc3C=NN12,-2,.,.,.,3,.
Cc1ccc(NS(=O)(=O)c2ccc(NC(=O)c3cccs3)cc2)cc1,-65,3,8.2*,0,7,.
NS(=O)(=O)c1ccc(CCNC(=O)/C=C/c2ccc([N+](=O)[O-])cc2)cc1,-12,-4,-11,2,9,.
Cc1cc(C(=O)O)ccc1-c1ccc(/C=C2\SC(=O)N(CC(=O)Nc3ccc4c(c3)OCO4)C2=O)o1,0,-2,-3,0,11,.
CCCCCC#CCN1CCN(C23CC4CC(CC(C4)C2)C3)CC1,.,.,8.8*,.,.,3
Cc1cc(NC(=O)CCCC(=O)OCC(F)(F)C(F)F)cc(C)c1C(=O)O,-3,0,8.3*,-1,4,-3
CC1(C)CC(=O)C2=C(C1)N(Cc1ccco1)C(=O)C2(NC(=O)c1cccnc1)C(F)(F)F (centres undefined),1,2,8.2*,0,-1,-2
Cc1nc(-c2ccc(S(=O)(=O)Nc3cccc(S(N)(=O)=O)c3)s2)cs1,-15,0,-5,0,5,.
N#Cc1c(C(F)(F)F)cc(-c2cccs2)nc1SCC(=O)O,1,-2,-2,2,6,.
Cc1c(NC(=O)C(C)OC(=O)/C=C/c2ccccc2)c(=O)n(-c2ccccc2)n1C (centres undefined),1,0,-2,0,-4,.
O=C1c2ccccc2S(=O)(=O)c2cc(C(=O)N(c3ccccn3)c3ccccn3)ccc21,7,-2,8.0*,-1,2,3
CCOC(=O)c1cnc(Nc2nc3ccccc3o2)nc1C,12,1,-1,1,-1,.
CCCCNC(=O)C[C@H]1C[C@@]2(C(=O)OC)C(=C[C@H](C(C)C)O[C@@H]2C2CC2)N(Cc2cccc3ccccc23)C1=O,-9,.,.,.,1,.
CC1Cc2ccccc2N1C(=O)C(C)n1cc(C(F)(F)F)cc(Cl)c1=O (centres undefined),4,-1,-7,0,2,.
CN(CCc1cnn(C)c1)Cc1nc(Cc2ccccc2)no1,4,-1,10*,1,-8,1
CC1CCCN(C2=C(NS(=O)(=O)c3ccc(Br)cc3)C(=O)c3ccccc3C2=O)C1 (centres undefined),8,-2,8.9*,2,9,1
CCOC(=O)c1cccc(NC(=O)CN(C)S(=O)(=O)c2ccco2)c1,11,.,.,.,-2,.
COc1ccc(NC(=O)c2cc3c(-c4ccc(OC)c(OC)c4)nn(C)c3s2)cc1OC,-6,3,-3,3,15,.
CC(=O)Nc1nc(-c2ccc3c(c2)CCN3C(=O)C2CC2)c(C)s1,-3,-2,-14,0,2,.
SMILES,sPLA2-III inh,PG9 Ab binder,MsrA act,MsrA inhibitor,rCAG RNA binder,MsrA act confirm
Cc1ccccc1CNC(=O)c1cccc2c1C(=O)N(Cc1cccnc1)C2,11,.,.,.,0,.
CCCCC(CC)CN=C(N)NC(N)=NCCCCCCN=C(N)NC(N)=NCC(CC)CCCC (centres undefined),.,.,9.7*,.,.,.
COc1cccc(C(C)(O)c2nc(-c3cccc(C(F)(F)F)c3)cs2)c1 (centres undefined),-12,1,-5,1,0,.
O=C(Nc1cccc([N+](=O)[O-])c1)c1ccc([N+](=O)[O-])o1,-4,0,9.8*,2,2,5.7*
CCOc1cc(C)c(Cl)cc1S(=O)(=O)NCc1ccc2c(c1)OCO2,-17,0,7.8*,1,0,2
CC(C)N(C#N)c1nc(N2CCOCC2)nc(N2CCOCC2)n1,-5,1,17*,0,-8,-4
CCC(C(=O)O)n1cnc2scc(-c3ccc(C)c(C)c3)c2c1=O (centres undefined),0,1,0,-1,12,.
CCCCOc1cccc(C2C(C(=O)c3ccc(C)o3)=C(O)C(=O)N2c2nnc(C)s2)c1 (centres undefined),-9,0,-11,-1,15,.
CC(C)N1Cc2nnn(Cc3ccc(F)cc3)c2-c2cc(F)ccc2S1(=O)=O,11,.,.,.,1,.
CC1=NN(c2nc(-c3ccc(F)cc3)cs2)C(=O)C1,.,.,-2,.,.,.
CCC(=O)NC1=C(NC(C)c2ccccc2)C(=O)c2ccccc2C1=O (centres undefined),6,-15,11*,0,-4,-1
C=C(C)C1Cc2c(C)nn(-c3cccc4ccccc34)c2C1 (centres undefined),-3,-2,8.0*,-1,0,-2
c1ccc(-c2cc3c(N4CCOCC4)ncnc3s2)cc1,-8,0,8.0*,2,8,-3
Cc1ccc(-n2c([C@@H]3C[C@H]3c3ccccc3)n[nH]c2=S)cc1,14,0,8.9*,0,0,-3
O=c1c2ccc(F)cc2sn1-c1ccccc1,0,1,13*,1,0,8.0*
CCCCNC(=O)C[C@H]1C[C@@]2(C(=O)OC)C(=C[C@H](C(C)C)O[C@@H]2C2CC2)N(Cc2ccc(Cl)cc2Cl)C1=O,-1,.,.,.,1,.
C[C@H]1[C@@H](OC(=O)N2CCOCC2)CC[C@@]23CCCN2C(=O)CCC[C@@H]13,-2,.,.,.,.,.
Brc1ccccc1OCCN1CCOCC1,-5,-2,9.5*,-1,-4,-3
CCOc1ccc2c(c1)C(C)=CC(C)(C)N2S(=O)(=O)c1ccc(NC(C)=O)cc1,-14,-2,8.2*,0,-5,-1
COc1ccc(O)c(/C=N/NC(=O)CCC(=O)Nc2ccc(F)cc2)c1,-11,1,7.9*,1,4,-3
CC(C)(C)N(Cc1cn(CC2CCCCC2)nn1)S(=O)(=O)c1ccccc1Br,-1,.,.,.,1,.
